Laboratory results as given in PubChem BioAssay (NCI).
“And” between values parts separate entries of the source, which are not always exact repeats. Equal entries are not always repeated. Compounds without any hit were thinned out: in the full panel of roughly 79,000, 15% have a hit. The source holds several records for some structures; these can differ, active in one and inactive in another. The source made the active and inactive calls. Rule as the data show it: active = growth inhibition above about 70%; inactive = the rest.

Legend:
[1] = NCI Yeast Anticancer Drug Screen. Data for the rad50 strain (AID 155);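 also: 0% = growth of vehicle-only cultures of the same strain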; details: S. cerevisiae rad50 strain growth inhibition, stronger effect = higher value
Outline: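 Inhibition values express reduced yeast growth in compound-treated cultures relative to vehicle-treated controls.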

[2] = NCI Yeast Anticancer Drug Screen. Data for the mec2-1 strain (AID 157); details: S. cerevisiae mec2-1 strain, stronger effect = higher value
Outline: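 mec2-1 yeast strain, carrying an alteration in DNA damage repair or cell cycle control, was exposed to compounds; growth inhibition was measured relative to vehicle-treated controls.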

[3] = NCI Yeast Anticancer Drug Screen. Data for the sgs1 mgt1 strain (AID 161);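 also: 0% = growth of cultures given vehicle only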; details: S. cerevisiae sgs1 mgt1 strain, stronger effect = higher value
Outline: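 Growth of a repair-deficient yeast mutant was monitored after compound treatment and expressed as inhibition relative to vehicle-treated cultures.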

[4] = NCI Yeast Anticancer Drug Screen. Data for the cln2 rad14 strain (AID 165);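 also: 0% = growth equal to vehicle treated cultures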; details: S. cerevisiae cln2 rad14 strain, stronger effect = higher value
Outline: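 Yeast carrying cln2 and rad14 alterations (cell cycle control and DNA damage repair) were exposed to compounds. Growth inhibition was measured against vehicle-treated controls.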

[5] = NCI Yeast Anticancer Drug Screen. Data for the mlh1 rad18 strain (AID 175); details: S. cerevisiae mlh1 rad18 strain growth inhibition, stronger effect = higher value
Outline: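 Growth inhibition of the yeast strain was measured after compound exposure and expressed relative to vehicle-treated controls. The strain carries defined defects in DNA damage repair.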

[6] = NCI Yeast Anticancer Drug Screen. Data for the bub3 strain (AID 167); details: S. cerevisiae bub3 mutant strain, stronger effect = higher value
Outline: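 Steps: expose the mutant yeast strain to compound; grow alongside vehicle-treated cultures; measure growth; express inhibition against the vehicle cultures.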

[7] = at 5.0 µM (retest, dose inferred, filed as 0.5)
[8] = at 50.0 µM (retest, dose inferred, filed as 5.0)

Structure (SMILES) | growth inhibition [1, 7] | growth inhibition [1, 8] | growth inhibition ([1]; at 50.0 µM) | growth inhibition [2, 7] | growth inhibition [2, 8] | growth inhibition ([2]; at 50.0 µM) | growth inhibition [3, 7] | growth inhibition [3, 8] | growth inhibition ([3]; at 50.0 µM) | growth inhibition [4, 7] | growth inhibition [4, 8] | growth inhibition ([4]; at 50.0 µM) | growth inhibition [5, 7] | growth inhibition [5, 8] | growth inhibition ([5]; at 50.0 µM) | growth inhibition [6, 7] | growth inhibition [6, 8] | growth inhibition ([6]; at 50.0 µM)
CCCCCCCCCCCCCCCCOP(=O)(O)OP(=O)(O)OCC1OC(n2ccc(N)nc2=O)C(O)C1O (configuration not stated) | 97% (active) | 97% (active) | -2% (inactive) and 81.4% (active) | 98% (active) | 98% (active) | -2.65% (inactive) and 89.8% (active) | 98% (active) | 98% (active) | 55% (inactive) and 87.5% (active) | 92% (active) | 90% (active) | 9.5% (inactive) and 84.7% (active) | 94% (active) | 95% (active) | 33% (inactive) and 90.5% (active) |  |  | 
OC(CN1CCCC2CCCCC21)c1cc2ccccc2c2ccccc12 (configuration not stated) | 0% (inactive) and -2% (inactive) | 97% (active) and 99% (active) | 98.7% (active) and 98.5% (active) | 20% (inactive) and -4% (inactive) | 80% (active) and 99% (active) | 98.4% (active) | -21% (inactive) and -6% (inactive) | 98% (active) and 99% (active) | 98.9% (active) and 98% (active) |  |  |  |  |  |  | 0% (inactive) and -3% (inactive) | 91% (active) and 99% (active) | 99.2% (active) and 99% (active)
CCCCCCCCCCCCN1C(=O)[N+](C)(C)N=C1[O-] | 6% (inactive) | 41% (inactive) | 98.7% (active) | 4% (inactive) | 49% (inactive) | 99.3% (active) |  |  |  | -4% (inactive) | 21% (inactive) | 97.5% (active) | 4% (inactive) | 49% (inactive) | 99.1% (active) | 4% (inactive) | 34% (inactive) | 98.9% (active)
CC(NNC(=S)N1CCN(c2ccccn2)CC1)c1nccc2ccccc12 (configuration not stated) | 26% (inactive) | 98% (active) | 69.1% (inactive) | 51% (inactive) | 98% (active) | 22.1% (inactive) |  |  |  | 63% (inactive) | 98% (active) | 8.35% (inactive) | 49% (inactive) | 98% (active) |  | 83% (active) | 99% (active) | 6.2% (inactive)
c1ccc(N=c2cnc3c(ccc4ccccc43)o2)cc1 | 97% (active) | 93% (active) | 93.5% (active) | 97% (active) | 96% (active) | 95.5% (active) | 96% (active) | 95% (active) | 94.2% (active) |  |  |  | 97% (active) | 96% (active) | 96.8% (active) | 64% (inactive) | 84% (active) | 79.2% (active)
Cc1[nH]c2ccccc2c1C1Cc2ccccc2N1 (configuration not stated) | 14% (inactive) and 19% (inactive) | 15% (inactive) and 76% (active) | 37.1% (inactive) and 57.5% (inactive) |  |  |  | 16% (inactive) and 25% (inactive) | 14% (inactive) and 79% (active) | 46.3% (inactive) and 81.3% (active) | 10% (inactive) and 16% (inactive) | 6% (inactive) and 29% (inactive) | 47.4% (inactive) and 67.6% (inactive) | 15% (inactive) and 20% (inactive) | 37% (inactive) and 52% (inactive) | 69.7% (inactive) and 96.2% (active) | 9% (inactive) and 15% (inactive) | -12% (inactive) and 76% (active) | 30.6% (inactive) and 94.2% (active)
CC(=O)Nc1ccc(S(=O)(=O)N(CCO)CCO)cc1 | -2% (inactive) | -4% (inactive) | 15.2% (inactive) | -12% (inactive) | -5% (inactive) | 98.5% (active) | -12% (inactive) | -4% (inactive) | 40.5% (inactive) |  |  |  | -20% (inactive) | -9% (inactive) | 91.2% (active) | -7% (inactive) | 1% (inactive) | 80.7% (active)
O=C1OC(c2ccc(O)cc2)(c2ccc(O)cc2)c2cccc3cccc1c23 | 25% (inactive) | 99% (active) | 99% (active) | 11% (inactive) | 99% (active) | 99.2% (active) | 17% (inactive) | 99% (active) | 99% (active) |  |  |  | 23% (inactive) | 99% (active) | 98.3% (active) | 11% (inactive) | 99% (active) | 99% (active)
COc1ccc(Oc2ccccc2N)cc1 | 0% (inactive) | 93% (active) | 83.7% (active) | -1% (inactive) | 95% (active) | 59.3% (inactive) |  |  |  | -8% (inactive) | 95% (active) | 88.3% (active) | -3% (inactive) | 96% (active) | 90.5% (active) | 6% (inactive) | 93% (active) | 63.4% (inactive)
N#CC1(C2SCCS2=O)C2=C(C(=O)c3ccccc3C2=O)N2CCCC21 (configuration not stated) | 17% (inactive) | 56% (inactive) | 76.8% (active) | 14% (inactive) | 49% (inactive) | 77.2% (active) |  |  |  | 14% (inactive) | 40% (inactive) | 43.2% (inactive) | 17% (inactive) | 67% (inactive) | 89.9% (active) | 33% (inactive) | 80% (active) | 70.2% (active)
CCN(CC)CCNc1nc(NCCN(CC)CC)c2nc(-c3ccccc3)c(-c3ccccc3)nc2n1 | 91% (active) | 98% (active) | 98.8% (active) | 84% (active) | 98% (active) | 98.2% (active) |  |  |  | 76% (active) | 97% (active) | 98% (active) | 92% (active) | 98% (active) | 98.4% (active) | 92% (active) | 98% (active) | 98% (active)
[N-]=[N+]=CC(=O)OCC1NC(=O)C(COC(=O)C=[N+]=[N-])NC1=O (configuration not stated) | 5% (inactive) | -1% (inactive) | -10.3% (inactive) and 80.2% (active) |  |  |  | -1% (inactive) | 3% (inactive) | 12.6% (inactive) and 71.3% (active) | -2% (inactive) | -7% (inactive) | 6.1% (inactive) and 76% (active) | 2% (inactive) | 1% (inactive) | 4.15% (inactive) and 86.6% (active) | -1% (inactive) | -2% (inactive) | 3.8% (inactive) and 85.3% (active)
O=S(=O)(O)c1ccc2cc(N=Nc3c(O)ccc4ccccc34)ccc2c1 | 9% (inactive) | 15% (inactive) | 19.9% (inactive) |  |  |  | 7% (inactive) | 72% (active) | 75.3% (active) | -7% (inactive) | 0% (inactive) | 33.4% (inactive) | 2% (inactive) | 10% (inactive) | 34.9% (inactive) | -2% (inactive) | -21% (inactive) | 3.5% (inactive)
NS(=O)(=O)c1ccc(Nc2c3ccccc3nc3c(C(=O)N4CCN(CCO)CC4)cccc23)cc1 | 61% (inactive) | 61% (inactive) | 38.6% (inactive) | 39% (inactive) | 39% (inactive) | 40.7% (inactive) | 60% (inactive) | 60% (inactive) | 24.4% (inactive) | 25% (inactive) | 25% (inactive) | 29.9% (inactive) | 30% (inactive) | 30% (inactive) | 79.8% (active) |  |  | 
CC(C)C1=C(O)C2=C(C(=O)C1=O)C1(C)CCCC(C)(C)C1CC2O (configuration not stated) | 42% (inactive) | 98% (active) | 36.9% (inactive) and 14.3% (inactive) | 55% (inactive) | 98% (active) | 22.1% (inactive) and -9.35% (inactive) | 48% (inactive) | 98% (active) | 45% (inactive) and 39.5% (inactive) | 46% (inactive) | 98% (active) | 32.4% (inactive) and 6.45% (inactive) | 56% (inactive) | 98% (active) | 83.1% (active) and 21.6% (inactive) |  |  | 
O=C(/C=C/c1ccc(Cl)cc1)NC1C=Nc2ccc([N+](=O)[O-])cc2NC1=O (configuration not stated) | 32% (inactive) | 94% (active) | 95.8% (active) | -27% (inactive) | 93% (active) | 96.5% (active) |  |  |  | 13% (inactive) | 93% (active) | 92.5% (active) | 13% (inactive) | 88% (active) | 97.2% (active) | 0% (inactive) | 92% (active) | 92.3% (active)
CC(NC(=O)C(N)Cc1ccccc1)C(=O)NC1C(CO)OC(n2cnc3c(N)ncnc32)C1O (configuration not stated) | 0% (inactive) | -1% (inactive) | 32.2% (inactive) | 2% (inactive) | 17% (inactive) | 76.9% (active) |  |  |  | 0% (inactive) | -6% (inactive) | 97.7% (active) | 12% (inactive) | 32% (inactive) | 69.5% (inactive) | -3% (inactive) | -4% (inactive) | 96.5% (active)
CN1C(c2ccccc2)CC(=NOCc2ccccc2)CC1c1ccccc1 (configuration not stated) | 83% (active) | 96% (active) | 78.5% (active) |  |  |  | 76% (active) | 97% (active) | 88.8% (active) | 65% (inactive) | 97% (active) | 86.6% (active) | 94% (active) | 96% (active) |  | 78% (active) | 96% (active) | 84% (active)
O=C1OC(CN2CCOCC2)CN1/N=C/c1ccc([N+](=O)[O-])o1 (configuration not stated) | 6% (inactive) | 50% (inactive) | 65.8% (inactive) and -2.7% (inactive) | 8% (inactive) | 41% (inactive) | 26.6% (inactive) and 14.2% (inactive) |  |  |  | 1% (inactive) | 51% (inactive) | 38.3% (inactive) and -8.55% (inactive) |  |  |  | -4% (inactive) | 9% (inactive) | 36.6% (inactive) and 0.1% (inactive)
